# In PubChem BioAssay (NCATS):
# Values without a mark were called inactive. Inconclusive results are not listed. Entries that show only a call come without a potency. Activity calls are given as the source filed them. Calls follow the shape of the dose curve; as a rule, active = well fitted curve in the direction sought with a large enough effect; inconclusive = small, poorly fitted or top-dose-only effect, or another doubt; inactive = no such curve, though single readings can be large; an effect the other way counts as inactive or inconclusive.
# Columns and labels:
# [1] = biological target: Cytochrome P450 3A4 (Homo sapiens) (UniProt P08684); test: qHTS Assay for Activators of Cytochrome P450 3A4 (AID 885); also: nearly all actives have a fitted effect of over 65% in size
# Outline: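 Luminescent readout of luciferin formed from 25 uM Luciferin-PPXE (KM level) by 20 nM CYP3A4 in 200 mM KPO4, with 60 min NADPH-driven reaction at room temperature after 10 min compound exposure. Ketoconazole (57 uM) defined 100% inhibition.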
# [2] = Confirmation and Secondary Assay for Modulators of Hemoglobin Beta Chain Splicing at IVS2 654 locus (AID 910);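 also: per-well total GFP intensity by laser scanning cytometry after 2-day treatment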
# Outline: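 HeLa cells stably carrying EGFP interrupted by mutant beta-globin IVS2-654 intron (CMV-driven) were treated with compound for 2 days at 37C; corrected splicing was scored as total peak GFP intensity per well (488 nm excitation, 500-520 nm emission).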
# [3] = Confirmation and Secondary Assay for Modulators of Hemoglobin Beta Chain Splicing at IVS2 705 locus (AID 930);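 also: HeLa cells stably expressing the EGFP-705 splicing reporter; GFP fluorescence per well restored by corrected splicing of the IVS2-705 intron in EGFP; series mostly up to about 46 µM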
# Outline: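 First, HeLa EGFP-705 cells are seeded at 500/well in Optimem with 2% FCS and left overnight. Next, compound or DMSO is added for 2 days. Finally wells are laser-scanned and total peak GFP intensity scored.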
# [4] = biological target: Cytochrome P450 2D6 (Homo sapiens) (UniProt P10635); test: qHTS Assay for Inhibitors and Substrates of Cytochrome P450 2D6 (AID 891);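 also: luciferin methyl ether substrate demethylated by CYP2D6 with NADPH regeneration; nearly all actives have a fitted effect of over 60% in size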
# Outline: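 Luminescent read-out of luciferin formed by 5 nM human CYP2D6 demethylating 30 uM Luciferin-ME EGE (Km level) over 60 min at room temperature after NADPH regeneration addition. Data normalized to full inhibition by 1.43 uM quinidine.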
# [5] = biological target: Cytochrome P450 2C19 (Homo sapiens) (UniProt P33261); test: qHTS Assay for Inhibitors and Substrates of Cytochrome P450 2C19 (AID 899); also: nearly all actives have a fitted effect of over 60% in size
# Outline: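 NADPH-dependent conversion of Luciferin-H EGE (10uM, at KM) by 5nM enzyme in 50mM KPO4, 60 min at 37C following 10 min compound preincubation. Stopped with luciferin detection buffer; luminescence read after 20 min.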
# Sequence of Cytochrome P450 3A4 (Homo sapiens) (P08684 whole entry, looked up): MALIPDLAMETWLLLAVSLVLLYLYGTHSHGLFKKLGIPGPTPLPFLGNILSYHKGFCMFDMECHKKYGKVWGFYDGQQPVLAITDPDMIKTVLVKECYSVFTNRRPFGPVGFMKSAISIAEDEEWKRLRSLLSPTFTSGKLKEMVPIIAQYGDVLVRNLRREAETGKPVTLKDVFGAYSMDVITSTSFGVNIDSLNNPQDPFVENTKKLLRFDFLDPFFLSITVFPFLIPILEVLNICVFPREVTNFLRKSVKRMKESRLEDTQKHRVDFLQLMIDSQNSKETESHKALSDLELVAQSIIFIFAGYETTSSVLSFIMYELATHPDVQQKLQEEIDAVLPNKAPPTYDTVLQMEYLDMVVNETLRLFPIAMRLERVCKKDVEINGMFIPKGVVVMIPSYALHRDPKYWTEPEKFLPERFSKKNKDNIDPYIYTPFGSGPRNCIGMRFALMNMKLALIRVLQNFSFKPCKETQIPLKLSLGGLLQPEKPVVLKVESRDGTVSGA
# Sequence of Cytochrome P450 2D6 (Homo sapiens) (P10635 whole entry, looked up): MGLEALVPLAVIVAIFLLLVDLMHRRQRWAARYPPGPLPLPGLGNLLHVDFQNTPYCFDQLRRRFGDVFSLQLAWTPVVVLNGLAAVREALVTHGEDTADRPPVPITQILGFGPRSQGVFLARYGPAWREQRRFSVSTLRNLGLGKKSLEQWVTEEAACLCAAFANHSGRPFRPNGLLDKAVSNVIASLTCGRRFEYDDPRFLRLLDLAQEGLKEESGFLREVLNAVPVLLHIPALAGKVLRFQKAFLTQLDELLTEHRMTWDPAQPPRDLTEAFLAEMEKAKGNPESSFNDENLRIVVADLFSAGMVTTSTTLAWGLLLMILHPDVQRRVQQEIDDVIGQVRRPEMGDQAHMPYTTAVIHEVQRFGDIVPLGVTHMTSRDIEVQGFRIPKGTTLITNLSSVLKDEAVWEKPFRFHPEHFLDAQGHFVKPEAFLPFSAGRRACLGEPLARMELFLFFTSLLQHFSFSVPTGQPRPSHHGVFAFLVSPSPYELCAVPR
# Sequence of Cytochrome P450 2C19 (Homo sapiens) (P33261 whole entry, looked up): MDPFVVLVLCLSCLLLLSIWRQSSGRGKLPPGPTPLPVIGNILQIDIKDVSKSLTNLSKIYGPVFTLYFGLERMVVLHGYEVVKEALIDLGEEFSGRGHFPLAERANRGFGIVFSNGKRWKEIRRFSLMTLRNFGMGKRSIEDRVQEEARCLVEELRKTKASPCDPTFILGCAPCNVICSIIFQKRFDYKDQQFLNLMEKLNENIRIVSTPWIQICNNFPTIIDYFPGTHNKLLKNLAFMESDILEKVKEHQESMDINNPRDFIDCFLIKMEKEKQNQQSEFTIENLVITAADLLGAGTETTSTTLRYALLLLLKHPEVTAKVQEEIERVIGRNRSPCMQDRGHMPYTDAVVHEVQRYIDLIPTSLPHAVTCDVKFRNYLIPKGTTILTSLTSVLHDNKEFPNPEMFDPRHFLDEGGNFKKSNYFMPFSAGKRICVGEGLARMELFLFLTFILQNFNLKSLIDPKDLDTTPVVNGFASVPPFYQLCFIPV
smiles,measurement,setting,value
COc1cc2ccc(=O)oc2c2ccoc12,Potency,[1],inactive
same,Potency,[2],inactive
same,outcome,[3],inactive
CC(C)CCC[C@@H](C)[C@@H]1CC[C@@H]2[C@H]3CC[C@H]4C[C@@H](N)CC[C@@]4(C)[C@@H]3CC[C@]21C,"activity change, negative = inhibition",[4],11% [at 11.4 µM]
same,"activity, negative = inhibition",[5],61.6% [at 11.4 µM]
COC(=O)[C@H]1C[C@H]2CC[C@H](O)C[C@H]2N1CC1CC1,Potency,[1],inactive
